# PfHsp90 set2: growth inhibition of yeast expressing Plasmodium Hsp90 | AID 504621 | 310,000 tested, 0.32% active | inhibition, % at 9.4 µM | S. cerevisiae expressing PfHsp90, BacTiter-Glo ATP, 48 h; yeast lacking PDR1 and PDR3 efflux regulators;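 active = every replicate shows inhibition above about 80%, whatever the replicate mean, limit read from the data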;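 also: 0% = DMSO neutral controls and 100% = 20 µM radicicol positive controls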
# tim10-1 inh: growth inhibitors of tim10-1 mutant yeast; S. cerevisiae tim10-1 ts strain growth, BacTiter-Glo, 24 h; AID 463190; inhibition, % at 20 µM; 330,000 tested, 2.2% active;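 active = inhibition of at least 40%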;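 also: mutant grown at 25 °C; 0% = DMSO wells with yeast and 100% = wells holding no yeast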
# V-ATPase pHluor: regulators of yeast V-ATPase proton transport | S. cerevisiae, pHLuorin cytosolic pH fluorescence | response, % at 10 µM | 350,000 tested, 0.37% active; in the data active = response mostly above about 7.3%, no sharp cut-off; inactive = mostly below about 5.4%; also: actives read high
# tim23-1 inh: inhibits growth of tim23-1 mutant yeast; S. cerevisiae tim23-1 growth, BacTiter-Glo luminescence, 24 h; inhibition, % at 20 µM; 330,000 tested, 1.3% active; AID 463212;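 active = growth inhibition of the mutant yeast at or above 50%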;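 also: temperature-sensitive mutant grown at 25 °C; plate controls were DMSO-treated mutant yeast for no effect and medium wells lacking yeast for full effect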
# TIM10 inh: inhibits growth of TIM10 yeast strain; S. cerevisiae TIM10 strain growth, BacTiter-Glo luminescence, 24 h; inhibition, % at 10 µM; 330,000 tested, 1.4% active;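 active = inhibition of 40% or more at the single tested concentration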;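 also: wild-type TIM10 isogenic control strain grown at permissive 25 °C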
# * = called active by the depositor; . = not tested or not shown. Compounds with a hit are over-represented: about 3.7% of the library has one in this group of screens.
SMILES,PfHsp90 set2,tim10-1 inh,V-ATPase pHluor,tim23-1 inh,TIM10 inh
O=Nc1c2cc3ccccc3[nH]c-2c2ccccc12,.,.,4,.,.
CC(=O)NC(c1ccc(Cl)cc1)c1ccc2cccnc2c1O (stereo unspecified),114*,.,-2,.,.
C#CCN(C[C@@H]1[C@@H](OC(=O)NCc2ccccc2F)[C@@H](OC(=O)NCc2ccccc2F)Cn2c(=O)ccc(=O)n21)S(=O)(=O)c1ccc(C)cc1,.,.,-1,.,.
c1ccc2c(c1)C1=NCCN1c1ccccc1-2,.,.,0,.,.
O=C(Nc1nc(-c2ccccc2)c(-c2ccccc2)o1)c1ccc(F)cc1,105*,33,0,23,35
Cc1cc(O)c(NC(=O)c2ccc(Br)o2)cc1C,.,18,14*,16,21
Cc1cc(C(C)(C)CC(C)(C)C)ccc1OCCOCC[N+](C)(C)Cc1ccccc1,113*,5,-1,23,8
C[C@]12CC[C@@H]3c4ccc(O)cc4CC[C@H]3[C@@H]1CCC2=O,-5,-7,93*,3,-56
CC(=O)Nc1ccc(Nc2cc(C)nc3c(-c4ccccc4)c(C)nn23)cc1,3,22,-5,36,26
Cc1ccc(-n2ncc(C(=O)Nc3cc(Cl)ccc3C)c2C2CCNCC2)cc1C,3,4,32*,2,10
COc1ccc(/C=C2\SC(=O)N(CCNC(=O)C3=COCCO3)C2=O)cc1,12,-10,-1,3,-14
O=C(O)CCc1[nH]c2ccccc2c1Sc1ccccc1,-3,0,0,9,13
CC1c2ccccc2N(S(=O)(=O)c2ccccc2)C1C (stereo unspecified),1,.,-4,.,.
CCOc1nc(CC(C)C)c2c(c1C#N)CC(C)(C)OC2,3,-3,20*,8,-39
Cc1cc(/C=C2\SC(=S)NC2=O)c(C)n1-c1ccc(O)cc1,97*,11,4,36,16
Cc1ccc(S(=O)(=O)N2CCSC2)cc1C,20,3,-2,18,4
O=c1oc2ccccc2c(O)c1Cc1cc(Cl)c2cccnc2c1O,90*,19,4,8,5
O=C(NCc1ccc2c(c1)OCO2)c1ccc(Br)cc1,89*,-21,-1,37,-71
CN1CCN(C(=S)NC(=O)c2ccccc2Br)CC1,-82,8,0,14,5
O=C(NN1C(=O)/C(=C/c2ccc(O)c([N+](=O)[O-])c2)SC1=S)c1ccccc1Cl,104*,-14,4,1,-74
Cc1ccc(C)c(NC(=O)c2cc(-c3cc(C)ccc3O)n[nH]2)c1,33,16,0,12,7
O=C(CCCNC(=O)c1ccc(Cl)cc1)OCc1cccc(Br)c1,113*,-10,0,20,-17
Cc1ccc(N2C(=O)C3C4C=CC(CNC(=S)Nc5ccc(F)cc5)(O4)C3C2=O)cc1 (stereo unspecified),103*,31,2,23,19
Cc1ccc(C(=O)Nc2ccccc2C(=O)NCc2cccnc2)cc1,1,25,-5,11,9
O=C1/C(=C/c2ccc([N+](=O)[O-])cc2)C=C(c2ccccc2)N1c1ccccc1,4,30,-3,21,10
SMILES,PfHsp90 set2,tim10-1 inh,V-ATPase pHluor,tim23-1 inh,TIM10 inh
COc1ccc(-c2[nH]ncc2/C=N/NC(=O)c2cccc([N+](=O)[O-])c2)cc1OC,5,-18,-3,-38,10
Cc1cc(=O)[nH]c(N2CCN(C(c3ccccc3)c3ccccc3)CC2)n1,9,1,19*,5,6
Cc1nnc(N=c2ssnc2Cl)o1,143*,27,7,39,28
O=C(c1cccc(S(=O)(=O)N2CCOCC2)c1)N1CCN(c2ccc(F)cc2)CC1,-6,10,18*,11,10
CCCCC(=O)NC(c1cccs1)c1cc(Cl)c2cccnc2c1O (stereo unspecified),103*,23,-1,44,13
O=C(Nc1nc(-c2cccc3ccccc23)cs1)c1ccc2c(c1)S(=O)(=O)c1ccccc1C2=O,-11,-6,21*,-27,-19
CC(=O)Nc1ccc(Nc2cc(C(C)C)nc3c(-c4ccccc4)c(C)nn23)cc1,108*,33,1,45,24
O=C(c1cccc(S(=O)(=O)N2CCOCC2)c1)N1CCN(c2ccccc2)CC1,-17,0,0,6,8
CCOc1ccccc1NC(=O)COc1ccc2ccc(=O)oc2c1,-15,5,-3,-10,4
CCN(CC)c1ccc(/C=C2/SC(=O)N(C(C)C)C2=O)o1,86*,.,2,.,.
C#CCOCCOCCOCCNc1nc(N2CCN(C(=O)CCCCCCCCCCNC(=O)Cn3cc(CCCCCN)nn3)CC2)nc(N2CCN(C(=O)CCCCCCCCCCNC(=O)Cn3cc(C[C@@H](C)O)nn3)CC2)n1,-13,11,8.6*,17,9
O=c1c2ccccc2c(C=NC2CCS(=O)(=O)C2)c(O)n1-c1ccccc1 (stereo unspecified),.,18,0,-9,-8
CN1Cc2sc(NC(=S)NC(=O)c3ccccc3)c(C#N)c2CC1(C)C,.,-16,29*,17,-9
COc1ccc(-c2nn(-c3ccccc3)cc2C(=O)N2CCN(S(=O)(=O)c3ccccc3[N+](=O)[O-])CC2)cc1,99*,.,-2,.,.
Cc1ccc(/C=C/C(=O)c2ccccc(=O)c2O)cc1C,97*,.,-2,.,.
CCn1c(CNc2ccc(Cl)cc2)nnc1SCc1ccc(Cl)cc1,127*,9,-1,44,17
O=c1cc(CSc2nc(NCc3ccc(Cl)cc3)c3ccccc3n2)nc2ccc(Cl)cn12,5,.,-59,.,.
O=C(Nc1nnc(-c2ccc3c(c2)CCCC3)o1)c1ccc(Cl)cc1Cl,105*,28,-1,35,18
Cc1ccc2c(c1C)-c1c(ccc(C)c1C)C(=O)C2=O,103*,.,-4,.,.
CCCC(=O)NC(c1ccc(OC)c(OC)c1)c1cc(Cl)c2cccnc2c1O (stereo unspecified),100*,26,0,8,-7
Cc1ccccc1S(=O)(=O)c1c(C)cc(C)n(C)c1=O,27,-10,0,6,-15
Cc1ccc(S(=O)(=O)N2CCCCC2)cc1NC(=O)COC(=O)c1ccc2c(c1)OCO2,-45,16,18*,-1,14
Cc1ccc(Oc2nc3c(C)cccn3c(=O)c2/C=C(\C#N)C(N)=O)cc1,-12,14,1,23,16
O=C(COc1ccc(Cl)cc1)NC1=NN(c2ccccc2)C(=O)C1,125*,23,-1,23,6
COCCCNC(=O)CSC1=Nc2ccccc2C2=NC(c3ccccc3)C(=O)N12 (stereo unspecified),1,11,1,22,-6
CCOC(=O)c1c(NC(=O)CC)sc(C(=O)N2CCCCC2)c1C,4,-3,-2,0,-4
Cc1c(-c2ccc(OCc3ccccc3)cc2)nc2ccccc2c1C(=O)O,-5,-18,0,16,8
NC(=O)C1Cc2ccccc2CN1C(=O)c1nn(Cc2ccccc2)c(=O)c2ccccc12 (stereo unspecified),-8,-6,6,-4,4
CCNC(=S)N1CCN(c2ccccc2OCC)CC1,2,12,5,10,2
